In the library only some 4.8% were active in any assay of this set; here they are far more common.
SMARCA2 act: SMARCA2 (BRM) function activators, primary screen, cell-based, luminescence, high throughput; MG213 cells, MMTV-luciferase reporter, dexamethasone, overnight; activation, % at 9.1 µM; actives 1% (n = 370,000); AID 652017, 2013; in the data active means activation above about 7.8%;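 further: 0% = vehicle wells and 100% = reference activator wells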
DAX1 inh-1: DAX1 (NR0B1) inhibitors, primary screen, cell-based, HEK293, Gal4-DAX1, luciferase luminescence | HEK293 Gal4-DAX1 luciferase reporter | AID 504766, 2011 | Nuclear receptor subfamily 0 group B member 1 (Homo sapiens), P51843 | inhibition, % at 6.75 µM | actives 0.99% (n = 340,000);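 active means inhibition above the mean over all tested compounds plus 3 SD, cut at about 4.2% in these data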;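 further: 0% = DAX1-transfected cells with DMSO and 100% = empty-vector control cells with DMSO; inhibition shows as a rise in luminescence from relieved DAX1 repression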
Target sequence (P51843 207-470 limits assumed): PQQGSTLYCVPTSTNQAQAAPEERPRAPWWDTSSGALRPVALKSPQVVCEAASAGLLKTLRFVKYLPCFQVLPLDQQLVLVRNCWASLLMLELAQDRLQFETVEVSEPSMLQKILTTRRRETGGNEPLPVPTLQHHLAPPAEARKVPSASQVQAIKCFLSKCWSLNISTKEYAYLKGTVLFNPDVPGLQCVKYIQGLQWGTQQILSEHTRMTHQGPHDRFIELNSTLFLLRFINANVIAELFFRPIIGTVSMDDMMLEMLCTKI
DAX1 inh-2: DAX1 (NR0B1) inhibitors on StAR promoter, primary screen, cell-based, luminescence, SF-1 (NR5A1), full-length DAX-1; HEK293T StAR-luciferase reporter, SF-1/DAX-1 repression relief; inhibition, % at 6.8 µM; actives 1.1% (n = 370,000); AID 652010, 2013;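 active means inhibition above the mean over all tested compounds plus 3 SD, cut at about 3.6% in these data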;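 further: 0% = DAX-1 cells with DMSO and 100% = cells lacking DAX-1 with DMSO; higher inhibition means more luminescence from relief of DAX-1 repression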
hcDAF-12 act: H. contortus DAF-12 nuclear receptor activators, primary screen, cell-based, luminescence, HEK293, lit1-tk-luc reporter | HEK293 hcDAF-12 lit1-tk-luc reporter; 0% DMSO, 100% Δ7-dafachronic acid | activation, % at 6.8 µM | actives 1.4% (n = 370,000);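 active means activation above the mean of all tested compounds plus 3 SD, cut at about 5.5% in these data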;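 further: 100% = response to 3 µM Δ7-dafachronic acid high control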
ssDAF-12 act: S. stercoralis DAF-12 nuclear receptor activators, primary screen, cell-based, luminescence, HEK293, GRIP1 co-expression, lit1-tk-luc; Nuclear hormone receptor DAF-12 (Strongyloides stercoralis); HEK293 ssDAF-12/GRIP1 lit1-tk-luc reporter; % of 3 µM dafachronic acid response; activation, % at 6.8 µM; actives 1% (n = 370,000);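 active means activation above the mean over all tested compounds plus 3 SD, cut at about 0.9% in these data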;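 further: 0% = DMSO-only wells and 100% = 3 µM delta7-dafachronic acid wells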
hgDAF-12 ag: H. glycines DAF-12 receptor agonists, primary screen, cell-based, luminescence, HEK293, GAL4 fusion, UAS-luciferase; HEK293 GAL4-hgDAF12 UAS-luciferase reporter, agonist luminescence; normalized to butyrate control; activation, % at 6.8 µM; actives 1.8% (n = 370,000);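 active means activation above a cutoff set at the mean of all screened compounds plus 3 SD, cut at about 10% in these data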;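 further: 0% = DMSO wells and 100% = sodium butyrate wells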
DAX1 inh confirm: DAX1 (NR0B1) inhibitors relieving SF-1 repression, confirmation, cell-based, luminescence, HEK293T, full-length DAX-1, SF-1 activated StAR promoter. shares compounds with DAX1 inh-2. actives 87% (n = 2,400). HEK293T StAR-promoter luciferase reporter, SF-1/DAX-1 repression. inhibition, % at 6.8 µM;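 active means inhibition above the average of every tested compound plus 3 SD, cut at about 3.8% in these data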;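 further: 0% = DAX-1 cells with DMSO and 100% = no DAX-1 control cells with DMSO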
Target sequence (P51843 whole entry, looked up): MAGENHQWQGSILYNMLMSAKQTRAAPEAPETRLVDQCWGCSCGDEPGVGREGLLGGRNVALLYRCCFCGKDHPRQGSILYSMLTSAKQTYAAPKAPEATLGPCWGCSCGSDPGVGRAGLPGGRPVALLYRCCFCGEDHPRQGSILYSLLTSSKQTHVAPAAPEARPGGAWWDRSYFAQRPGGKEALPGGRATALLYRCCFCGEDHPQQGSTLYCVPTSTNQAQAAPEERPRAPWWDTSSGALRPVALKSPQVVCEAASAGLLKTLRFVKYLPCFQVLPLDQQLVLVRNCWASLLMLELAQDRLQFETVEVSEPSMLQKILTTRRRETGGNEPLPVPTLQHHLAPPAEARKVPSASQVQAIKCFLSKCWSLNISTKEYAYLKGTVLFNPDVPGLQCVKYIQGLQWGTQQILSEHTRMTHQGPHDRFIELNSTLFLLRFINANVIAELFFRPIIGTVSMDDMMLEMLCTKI
SF1 AF2mut Luc: StAR reporter signal changes without DAX1, counter-screen for DAX1 inhibitor project, cell-based, luminescence, AF-2 mutant SF-1, transactivation. shares compounds with DAX1 inh-2. actives 78% (n = 2,400). inhibition, % at 6.8 µM. AID 652136, 2013. HEK293 StAR-luciferase, SF-1 AF2 mutant;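 active means inhibition above the mean of all tested compounds plus 3 SD, cut at about 3% in these data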;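 further: 0% = DAX-1 transfected cells with DMSO and 100% = cells without DAX-1 with DMSO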
SMARCA2 act conf: SMARCA2 (BRM) function activators, confirmation, cell-based, luminescence, triplicate; shares compounds with SMARCA2 act; MG213 cells, MMTV-luciferase with dexamethasone, overnight; MG213 cells expressing E1A, Rb sequestered; DMSO wells 0%, reference activator 100%; activation, % at 9.1 µM; actives 30% (n = 3,500); AID 652260, 2013;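 active means activation above its plate's cutoff, the mean activation of tested wells plus 3 SD, cut at about 7.9% in these data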
VP16 Luc act: GAL4-VP16 luciferase reporter activation, counter-screen for SMARCA2 (BRM) activator project, cell-based, pG5luc, luminescence, high throughput. shares compounds with SMARCA2 act. HEK293 GAL4-VP16 pG5luc reporter; scaled: DMSO wells 0%, SAHA wells 100%. activation, % at 9.1 µM. actives 41% (n = 3,500). AID 686939, 2013;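 active means activation above the solvent-only control well mean plus 3 SD, averaged across control plates, cut at about 5.2% in these data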
LXR ag: LXR agonists, Gal4 luciferase reporter, confirmation, counter-screen for hcDAF-12 agonist project, cell-based, luminescence, HEK293, H. contortus campaign | activation, % at 6.8 µM | 3,400 tested, under 10 active | AID 743027, 2013 | shares compounds with hcDAF-12 act | HEK293 Gal4-LXR tk-luc reporter, 24 h; normalized: DMSO 0%, positive control 100%;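 active means mean percent activation of the reporter above a cutoff set as the average over tested compounds plus their standard deviation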
hcDAF12 conf: H. contortus DAF-12 receptor agonists, confirmation, cell-based, luminescence, HEK293, lit1-tk-luc, triplicate; shares compounds with hcDAF-12 act; HEK293 hcDAF-12 lit1-tk-luc reporter; % of Δ7-dafachronic acid response; activation, % at 6.8 µM; actives 61% (n = 3,400); AID 743032, 2013;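 active means mean activation across triplicate tests above the threshold derived from the earlier primary screen, cut at about 5.5% in these data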;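 further: 0% = DMSO only wells and 100% = 3 µM Δ7-dafachronic acid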
hgDAF12 conf: H. glycines DAF-12 receptor agonists, confirmation, cell-based, luminescence, HEK293, GAL4-LBD fusion | shares compounds with hgDAF-12 ag | HEK293 GAL4-hgDAF12 luciferase reporter, agonist mode; percent of butyrate response | activation, % at 6.8 µM | actives 80% (n = 3,300);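 active means mean activation over triplicate wells above the hit cutoff derived from the earlier primary screen, cut at about 11% in these data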;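 further: 0% = DMSO low control and 100% = 2 mM sodium butyrate high control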
LXRb DAF12 ctr: LXR agonists, Gal4 luciferase reporter, confirmation, counter-screen for hgDAF-12 agonist project, cell-based, luminescence, HEK293, H. glycines campaign | shares compounds with hgDAF-12 ag | 24 h | activation, % at 6.8 µM | 3,300 tested, under 10 active;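 active means mean activation of the triplicate above a set limit carried over from the primary screen, none filed active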
Starred values were filed as active, the others as inactive.

Screening O=C(/C=C/Nc1ccccc1F)c1ccc(Br)cc1 returned SMARCA2 act 17.5*, DAX1 inh-1 3.6, DAX1 inh-2 5.2*, hcDAF-12 act 12.3*, ssDAF-12 act 1.5*, hgDAF-12 ag 16.6*, DAX1 inh confirm 13.8*, SF1 AF2mut Luc 8.4*, SMARCA2 act conf 3.9, VP16 Luc act 13.8*, LXR ag 2.3, hcDAF12 conf 13.6*, hgDAF12 conf 22.6* and LXRb DAF12 ctr 1.4.
`O=C(NC1CCCC1)c1cc(-c2ccccc2O)on1` gave SMARCA2 act 3.0, DAX1 inh-1 2.9, DAX1 inh-2 2.1, hcDAF-12 act 2.4, ssDAF-12 act -0.6 and hgDAF-12 ag 9.8.
`COc1ccc(NC(=O)c2ccc3c(c2)N(C)CCS3)cc1` gave SMARCA2 act 1.8, DAX1 inh-1 0.9, DAX1 inh-2 7.3*, hcDAF-12 act 5.4, ssDAF-12 act 0.8, hgDAF-12 ag 23.9*, DAX1 inh confirm 12.0*, SF1 AF2mut Luc 7.5*, hgDAF12 conf 18.9* and LXRb DAF12 ctr 0.8.
Screening COc1ccccc1N1CCN(c2cc(N3CCCC3)nc(C)n2)CC1 returned SMARCA2 act 2.3, DAX1 inh-1 -1.9, DAX1 inh-2 -0.3, hcDAF-12 act -1.3, ssDAF-12 act -1.8 and hgDAF-12 ag -2.7.
Screening CCS(=O)(=O)Nc1cc(-c2nc3cccnc3s2)ccc1C returned SMARCA2 act 5.8, DAX1 inh-1 3.2, DAX1 inh-2 6.4*, hcDAF-12 act 8.3*, ssDAF-12 act 0.6, hgDAF-12 ag 21.5*, DAX1 inh confirm 8.9*, SF1 AF2mut Luc 7.7*, LXR ag 0.7, hcDAF12 conf 5.6*, hgDAF12 conf 15.7* and LXRb DAF12 ctr 0.6.
Clc1cnc(N/N=C/c2ccncc2)c(Cl)c1 was read as SMARCA2 act -0.6, DAX1 inh-1 -0.1, DAX1 inh-2 0.6, hcDAF-12 act -1.4, ssDAF-12 act -0.8 and hgDAF-12 ag 3.0.
For CCn1c(/C=C\c2ccccc2C)nc2ccccc2c1=O the results were SMARCA2 act 4.8, DAX1 inh-1 -0.6, DAX1 inh-2 -0.7, hcDAF-12 act 0.1, ssDAF-12 act -2.0 and hgDAF-12 ag 3.4.
`Brc1ccc(-c2cn3nc4c(nc3n2)CCCC4)cc1` gave SMARCA2 act 2.0, DAX1 inh-1 1.1, DAX1 inh-2 4.9*, hcDAF-12 act 11.8*, ssDAF-12 act 0.7, hgDAF-12 ag 14.1*, DAX1 inh confirm 6.8*, SF1 AF2mut Luc 3.2*, LXR ag 1.4, hcDAF12 conf 8.2*, hgDAF12 conf 14.2* and LXRb DAF12 ctr 0.9.
`Cc1ccc2nc(-c3ccc(NC(=O)CN(c4ccccc4C)S(C)(=O)=O)cc3)sc2c1` gave SMARCA2 act 7.8, DAX1 inh-1 1.7, DAX1 inh-2 4.8*, hcDAF-12 act 4.1, ssDAF-12 act 1.0*, hgDAF-12 ag 15.4*, DAX1 inh confirm 8.0*, SF1 AF2mut Luc 5.4*, hgDAF12 conf 20.1* and LXRb DAF12 ctr 0.7.
`COc1ccccc1C(=O)NNC(=O)c1cccc(Cl)c1` gave SMARCA2 act 2.3, DAX1 inh-1 1.1, DAX1 inh-2 5.6*, hcDAF-12 act 13.2*, ssDAF-12 act 0.7, hgDAF-12 ag 17.1*, DAX1 inh confirm 14.0*, SF1 AF2mut Luc 7.9*, LXR ag 1.0, hcDAF12 conf 7.5*, hgDAF12 conf 16.5* and LXRb DAF12 ctr 0.7.
For COc1ccc(OC)c(C2CC(=O)C3=C(C2)NC(=O)CC3c2ccc(O)c(OC)c2)c1 (configuration not stated) the results were SMARCA2 act -0.4, DAX1 inh-1 0.0, DAX1 inh-2 -0.7, hcDAF-12 act -2.7, ssDAF-12 act -1.3 and hgDAF-12 ag -1.7.
`O=C(c1ccccc1)c1ccc2cc(O)ccc2c1` gave SMARCA2 act 1.1, DAX1 inh-1 0.2, DAX1 inh-2 -0.6, hcDAF-12 act -0.8, ssDAF-12 act -0.3 and hgDAF-12 ag 9.2.

Screening results from PubChem.
